Measured values reported in PubChem BioAssay (EPA / NIEHS).
Values joined by “and” are separate entries in the source; they are usually repeats but may differ in a detail not shown here. Identical values can stand only once. A structure can be active in one record and inactive in another. Active and inactive are the calls of the source. How the source made its calls: active means hit-call score of the fitted dose curve at least 0.9, where 1 is the maximum; inactive means score below 0.9.

System: not listed separately
Assay: ATG_Sox_CIS: Attagene CIS-FACTORIAL HepG2 Assay for human SRY-box transcription factor (SOX) (AID 2282960)
Settings: HepG2 Attagene cis-factorial SOX reporter, mRNA; actives raise or lower the signal
How it was run: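 HepG2, cis reporter units, 24 h exposure. Reporter mRNA: RT-PCR → FAM labelling → HpaI → CE fluorescence. Bidirectional fit vs DMSO.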

outcome, inactive:
CCCC[C@H]1CN(CC2CCOCC2)C(=O)OC12CCN(C1(C)CCN(C(=O)c3c(C)ncnc3C)CC1)CC2
NC=O
CCCCCCCC(=O)OC
Cc1ccc(-c2cc(C(F)(F)F)nn2-c2ccc(S(N)(=O)=O)cc2)cc1
CC(COCC(C)OC(=O)c1ccccc1)OC(=O)c1ccccc1 (stereo not drawn)
CCc1nc(N)nc(N)c1-c1ccc(Cl)cc1
NC(=Nc1ccccc1)Nc1ccccc1
Oc1ccc(O)cc1
CCCCCCC(C=O)=Cc1ccccc1
CSc1ccc(Oc2ccc(S(N)(=O)=O)cc2CN(C)C)cc1C
CS(=O)(=O)c1ccc([C@@H](C[C@H]2CCC(=O)C2)C(=O)Nc2cnccn2)cc1Cl
CN(C)CCCN(C)CCCN(C)C
O=C(Oc1ccccc1)c1cccc(C(=O)Oc2ccccc2)c1
COC(=O)CCC(=O)OC

Target: Transcription factor Sp1 (Homo sapiens) (UniProt P08047)
Sequence (P08047 whole entry, looked up): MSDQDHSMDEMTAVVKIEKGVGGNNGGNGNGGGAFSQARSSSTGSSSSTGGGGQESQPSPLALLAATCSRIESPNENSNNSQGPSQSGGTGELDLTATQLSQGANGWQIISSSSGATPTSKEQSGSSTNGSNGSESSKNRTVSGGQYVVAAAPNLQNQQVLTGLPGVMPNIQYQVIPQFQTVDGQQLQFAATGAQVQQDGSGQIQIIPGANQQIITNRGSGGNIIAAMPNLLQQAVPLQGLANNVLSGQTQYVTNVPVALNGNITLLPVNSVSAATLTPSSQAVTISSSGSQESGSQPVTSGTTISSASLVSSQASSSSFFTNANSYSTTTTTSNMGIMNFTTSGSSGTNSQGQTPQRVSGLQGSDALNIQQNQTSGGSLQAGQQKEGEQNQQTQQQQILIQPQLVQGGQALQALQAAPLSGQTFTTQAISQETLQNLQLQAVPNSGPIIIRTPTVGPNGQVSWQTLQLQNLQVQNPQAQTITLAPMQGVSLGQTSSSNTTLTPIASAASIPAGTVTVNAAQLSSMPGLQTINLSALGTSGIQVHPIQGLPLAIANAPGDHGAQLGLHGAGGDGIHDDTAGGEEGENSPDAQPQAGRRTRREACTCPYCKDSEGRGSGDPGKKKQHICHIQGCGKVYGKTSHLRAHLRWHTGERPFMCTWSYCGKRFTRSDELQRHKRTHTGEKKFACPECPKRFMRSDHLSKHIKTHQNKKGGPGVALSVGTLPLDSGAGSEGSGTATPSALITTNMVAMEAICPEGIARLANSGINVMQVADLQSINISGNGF
Assay: ATG_Sp1_CIS: Attagene CIS-FACTORIAL HepG2 Assay for human Specificity Protein 1 (Sp1) (AID 2282961)
Settings: HepG2 Sp1 cis-reporter transcription, actives raise or lower the signal
How it was run: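 Liver-derived HepG2 cells, cis-element reporter library, 24 h treatment; RNA isolated, cDNA amplified with reporter-specific primers, FAM-labeled fragments sized on capillary analyzer. DMSO baseline, bidirectional curve fit.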

outcome, inactive:
COc1ccc(C(=O)Nc2nc3ccccc3c(NCc3ccccc3)c2C#N)cc1
CC(C)COC(=O)CCCCC(=O)OCC(C)C
CC(C)c1cccc(C(C)C)c1
Oc1ccccc1O
O=C1O[C@H]([C@H](O)CO)C(O)=C1O
CN(C)C(=O)NC1(c2ccccc2)CCN(CC[C@@]2(c3ccc(F)c(F)c3)CN(C(=O)c3ccccc3)CCO2)CC1
C=CCCCCCCCCCCCC
O=C(NS(=O)(=O)/C=C/c1cccs1)c1ccc(F)cc1Br
CC1(C)C(=O)NC(=O)N1CO
CCC(C)N(C)C(=O)c1cc2ccccc2c(-c2ccccc2Cl)n1 (stereo not drawn)
CC(C)NCC(O)c1ccc(O)c(O)c1 (stereo not drawn)
O=C1CCCCC1
O=C(O)c1[nH]n(-c2ccc(S(=O)(=O)O)cc2)c(=O)c1N=Nc1ccc(S(=O)(=O)O)cc1
CCCC[C@H]1CN(CC2CCOCC2)C(=O)OC12CCN(C1(C)CCN(C(=O)c3c(C)ncnc3C)CC1)CC2
NC=O
CCCCCCCC(=O)OC
Cc1ccc(-c2cc(C(F)(F)F)nn2-c2ccc(S(N)(=O)=O)cc2)cc1
CC(COCC(C)OC(=O)c1ccccc1)OC(=O)c1ccccc1 (stereo not drawn)
CCc1nc(N)nc(N)c1-c1ccc(Cl)cc1
NC(=Nc1ccccc1)Nc1ccccc1
CSc1ccc(Oc2ccc(S(N)(=O)=O)cc2CN(C)C)cc1C
CS(=O)(=O)c1ccc([C@@H](C[C@H]2CCC(=O)C2)C(=O)Nc2cnccn2)cc1Cl
CN(C)CCCN(C)CCCN(C)C
O=C(Oc1ccccc1)c1cccc(C(=O)Oc2ccccc2)c1
COC(=O)CCC(=O)OC

AC50, active:
CN(C)C(=O)NC1(c2ccccc2)CCN(CCC[C@]2(c3ccc(Cl)c(Cl)c3)CCCN(C(=O)c3ccccc3)C2)CC1 4.73 µM
Cc1cc(SC2=C(O)C[C@@](CCc3ccc(N)cc3)(C(C)C)OC2=O)c(C(C)(C)C)cc1CO 29.1 µM
Oc1ccc(O)cc1 29.1 µM
CCCCCCC(C=O)=Cc1ccccc1 129 µM and 60 µM

System: not listed separately
Assay: ATG_SREBP_CIS: Attagene CIS-FACTORIAL HepG2 Assay for human Sterol Regulatory Element Binding (SREBP) (AID 2282962)
Settings: HepG2 Attagene cis-factorial SREBP reporter, mRNA; actives raise or lower the signal
How it was run: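 HepG2 cells transiently transfected with multiplexed cis-element reporter units report endogenous transcription factor activity. After 24 h of chemical exposure, reporter mRNA was quantified by RT-PCR, 6-FAM labelling, HpaI digestion and capillary electrophoresis; bidirectional fits used DMSO as baseline.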

AC50, active:
COc1ccc(C(=O)Nc2nc3ccccc3c(NCc3ccccc3)c2C#N)cc1 4.43 µM
CN(C)C(=O)NC1(c2ccccc2)CCN(CCC[C@]2(c3ccc(Cl)c(Cl)c3)CCCN(C(=O)c3ccccc3)C2)CC1 0.762 µM
CN(C)C(=O)NC1(c2ccccc2)CCN(CC[C@@]2(c3ccc(F)c(F)c3)CN(C(=O)c3ccccc3)CCO2)CC1 26.8 µM
CC1(C)C(=O)NC(=O)N1CO 150 µM
CCCCCCC(C=O)=Cc1ccccc1 26.3 µM
CSc1ccc(Oc2ccc(S(N)(=O)=O)cc2CN(C)C)cc1C 23.4 µM

outcome, inactive:
CC(C)COC(=O)CCCCC(=O)OCC(C)C
CC(C)c1cccc(C(C)C)c1
Cc1cc(SC2=C(O)C[C@@](CCc3ccc(N)cc3)(C(C)C)OC2=O)c(C(C)(C)C)cc1CO
Oc1ccccc1O
O=C1O[C@H]([C@H](O)CO)C(O)=C1O
C=CCCCCCCCCCCCC
O=C(NS(=O)(=O)/C=C/c1cccs1)c1ccc(F)cc1Br
CCC(C)N(C)C(=O)c1cc2ccccc2c(-c2ccccc2Cl)n1 (stereo not drawn)
CC(C)NCC(O)c1ccc(O)c(O)c1 (stereo not drawn)
O=C1CCCCC1
O=C(O)c1[nH]n(-c2ccc(S(=O)(=O)O)cc2)c(=O)c1N=Nc1ccc(S(=O)(=O)O)cc1
CCCC[C@H]1CN(CC2CCOCC2)C(=O)OC12CCN(C1(C)CCN(C(=O)c3c(C)ncnc3C)CC1)CC2
NC=O
CCCCCCCC(=O)OC
Cc1ccc(-c2cc(C(F)(F)F)nn2-c2ccc(S(N)(=O)=O)cc2)cc1
CC(COCC(C)OC(=O)c1ccccc1)OC(=O)c1ccccc1 (stereo not drawn)
CCc1nc(N)nc(N)c1-c1ccc(Cl)cc1
NC(=Nc1ccccc1)Nc1ccccc1
Oc1ccc(O)cc1
CCCCCCC(C=O)=Cc1ccccc1
CS(=O)(=O)c1ccc([C@@H](C[C@H]2CCC(=O)C2)C(=O)Nc2cnccn2)cc1Cl
CN(C)CCCN(C)CCCN(C)C
O=C(Oc1ccccc1)c1cccc(C(=O)Oc2ccccc2)c1
COC(=O)CCC(=O)OC
